Here are results for 40 molecules from PubChem BioAssay (NCI).

SMILES strings stand for the structures. About 79,000 compounds went through this panel and 15% of them were active in at least one assay; those are over-represented in the sample as a whole. Values without a mark were called inactive. Cut-off read from the data, not from the text of the source: active = growth inhibition above about 70%; inactive = the rest.

The assay in a line: NCI Yeast Anticancer Drug Screen. Data for the sgs1 mgt1 strain (AID 161).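 Note: 0% = growth of cultures given vehicle only.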 As to conditions: S. cerevisiae sgs1 mgt1 strain, at 50.0 µM, hits give high values. In outline: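 Test agents were incubated with a DNA-repair-mutant yeast strain. Growth was then read and compared against vehicle-treated controls.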
Take `CN1CCN(c2c3c(nc4ccccc24)CCCC3)CC1`: the growth inhibition is -2.4%.

Consider `CNC(=O)Nc1ccnc(=O)[nH]1`, for which the growth inhibition was -6.15%.

For `O=c1ccc(=O)n(-c2ccc(Cl)cc2)[nH]1`, the growth inhibition was -12.7%. Turning to `O=C(c1cccnc1)c1cc(-c2ccccn2)c(=O)n2ccccc12`, the growth inhibition was -13.6%. For `CCOC(=O)CC1(C)c2nc(NC(C)=O)sc2Cc2sc(NC(C)=O)nc21`, the growth inhibition was 0.8%. The value for `O=C1CCCCC1COCC1CCCCC1=O` (stereo not given) was -2.15%; that for `COc1cc(C2C3=C(COC3=O)OC(C)(C)Oc3cc4c(cc32)OCO4)cc(OC)c1O` (stereo not given) was -7.3%.

Regarding `[Co].[O-]c1cccnc1C=Nc1ccccc1.[OH3+]`, the growth inhibition was 37.4%. Take `COCC/C=C/CCl`: the growth inhibition was -8.35%. As to `Cc1cc(C(N)=O)c(C(N)=O)c(Cl)n1`, the growth inhibition is -3.2%.

Regarding `O=C1CCSSCCC(=O)Nc2ccccc2N1`, the growth inhibition is -14.8%.

Regarding `Cc1c(N=Nc2cccc(Cl)c2Cl)c(-c2ccccc2)nn1C(=S)S`, the growth inhibition is 55.9%. As to `CCC(C(O)c1ccccc1)[N+](=O)[O-]` (stereo not given), the growth inhibition is 9.5%. Consider `CCCCN(CCCC)S(=O)(=O)N1CCOCC1`, for which the growth inhibition was 3%. With `N#Cc1nc(CCC(C(=O)O)N2C(=O)c3ccccc3C2=O)oc1N` (stereo not given), the growth inhibition was -12.1%.

For the molecule `CS(=O)(=O)OCCC(O)COS(C)(=O)=O` (stereo not given), the growth inhibition was 9.45%. In the case of `CCOC(=O)/C(C#N)=C/NCC1CC1`, the growth inhibition is 1.6%.

In the case of `CCC[n+]1cccc(C#N)c1`, the growth inhibition was -7.35%.

`COC1=C(NCC(C)C)C(=O)C(OC)=C(NCC(C)C)C1=O`: the growth inhibition was 1.7%. As for `N#Cc1c(-c2ccccc2)nc(-c2ccccc2)sc1=S`, the growth inhibition is 42%. Take `C=C(Cl)C(=C)CCC(Cl)C(C)(C)Cl` (stereo not given): the growth inhibition was -13.7%. Turning to `CCOC(C)Oc1ccccc1` (stereo not given), the growth inhibition is 20.4%. Regarding `CCOC(=O)C(Br)CN1C(=O)c2ccccc2C1=O` (stereo not given), the growth inhibition is -5.35%. In the case of `COc1ccc2c(c1)C(C)(C(N)=O)CCC2` (stereo not given), the growth inhibition was 3.7%. As to `C/C(CC(O)(C(F)(F)F)C(F)(F)F)=N\NC(N)=O`, the growth inhibition is -22.5%. The value for `COc1nc(N=P(c2ccccc2)(c2ccccc2)c2ccccc2)cc(=O)[nH]1` was 26.9%; that for `COC1(OC)C(Cl)=C(Cl)C2C1C1(Cl)C(Cl)=C(Cl)C2(Cl)C1(OC)OC` (stereo not given) was 1.7%; that for `CCCC(O)C(C)N` (stereo not given) was -2.9%. With `CC(=O)O[C@H]1CC(C)(C)C(=C=C/C(C)=C/C=C/C=C/C=C(C)/C=C2C=C(/C=C/[C@@]34O[C@]3(C)C[C@@H](O)CC4(C)C)C(=O)O/2)[C@](C)(O)C1`, the growth inhibition is 0.9%. Consider `CC(=O)CC(=O)OC1CCCC(C)C1` (stereo not given), for which the growth inhibition was -17.9%. For `O=C(NC/C=C/Br)Oc1cccc2ccccc12` the value was 0.9%; for `COC(=O)C1(CC(=O)c2ccc(Cl)cc2)NC(=S)NC(=O)C1C#N` (stereo not given), 8%; for `CCCCOC(=O)c1ccc(OC(=O)Nc2ccccc2)cc1`, 11.4%. The value for `O=C1NCCN(CCc2ccccc2)C1c1ccccc1` (stereo not given) was -8.85%; that for `COc1cc(C=O)ccc1OC(=O)Nc1cccc(C(C)=O)c1` was 15.9%; that for `Clc1ccc(CN2COc3c(ccc4ccccc34)C2)cc1Cl` was 17.6%. For `Cc1c2ccccc2c(C)n2c1nc1cc3ccccc3cc12`, the growth inhibition is 11.8%. For the molecule `COc1ccc(OC)c(NC(=O)c2ccc(Cl)c(Cl)c2)c1`, the growth inhibition is 5.45%. On to `CC1SCC(=O)N1c1nncs1` (stereo not given), for which the growth inhibition is -51.9%. As to `CC(SSc1ccc(C(C)(C)C)cc1)c1ccccc1` (stereo not given), the growth inhibition was -11.1%.
